This experiment in a line: AlphaScreen optical interference compounds, dose response, counter-screen, biochemical, HTS (AID 1259373). Particulars: AlphaScreen optical interference counterscreen, cell-free.

The other results are listed elsewhere or left out. Values without a mark were called inactive. No rule for the calls is given here.

In PubChem BioAssay AID1259373 (The Scripps Research Institute Molecular Screening Center, 2018) one finds IC50 data, which are given here for 1 molecule.

Broadly, the IC50 is the midpoint of a concentration-inhibition curve. On to `CCOC(=O)C1C2NC(=S)N(CC)C1(C)Oc1ccc(Cl)cc12` (stereo unspecified), for which the IC50 was more than 8.6 µM.
